# In PubChem BioAssay AID686979 (National Center for Advancing Translational Sciences (NCATS), 2013):
# Where “and” joins values, the source holds several entries; their conditions need not be identical. Equal entries are not always repeated. Out of some 420,000 compounds screened, about 50,000 (12%) were called active. Not shown: some 26% with an inconclusive outcome. The call rests on the fitted dose curve; in most records, active means well fitted inhibition curve with a large enough effect; inconclusive means small, poorly fitted or top-dose-only effect; inactive means flat fitted curve, though single readings scatter. Shown is part of a subset that was picked to be rich in actives. A call without a number means that no potency is given here.
# Experiment: qHTS for Inhibitors of human tyrosyl-DNA phosphodiesterase 1 (TDP1): qHTS in cells in presence of CPT; further: nearly all actives have a fitted effect of over 55% in size
# Details: chicken DT40 Tdp1-/-;hTDP1 cells + 20 nM CPT, ATP luminescence, 48 h; series mostly up to 46.2 µM
# Excerpt: Human tyrosyl-DNA phosphodiesterase 1 (TDP1) is a novel repair gene, and we propose to use it as a new target for anticancer drug development. TDP1 is not an essential protein, but under treatment with topoisomerase I poison (camptothecin: CPT), TDP1 works as a critical factor for cell survival. To directly identify novel TDP1 inhibitors active in a cellular environment, we have knocked-out the Tdp1 gene in chicken DT40 cells (Tdp1-/-) and generated a complemented counterpart cells that contains a stable transfection of the human TDP1 gene (Tdp1-/-;hTDP1 cells). For the primary screen, Tdp1-/-;hTDP1 cells will be exposed to small molecules in the presence or absence of CPT, and their growth kinetics will be evaluated after 48 hours by measuring ATP activity. […] The hit compounds will then be evaluated in the presence or absence of CPT using Tdp1-/- cells. […] In tertiary assays, biochemical gel-based assays will be used to assess whether the hit compounds specifically target TDP1. To this end, we have screened this cell line against the MLSMR in two primary screens. In one screen we add CPT and in the other we screen in the absence of CPT; this AID represents the screen where CPT was present. NIH Chemical Genomics Center [NCGC] NIH Molecular Libraries Probe Centers Network [MLPCN] MLPCN Grant: MH095538 Assay Submitter (PI): Yves Pommier, NCI
# DT40-hTDP1 cells with 20 nM Camptothecin (add 20 microL of 1 mM CPT stock in 1 L of cell culture medium) were dispensed at 400 cells/5microL/well in tissue culture treated 1536-well white wall/solid bottom assay plates (Greiner Bio-One North America, NC, U.S.A.) using a Multidrop Combi 8 channel dispenser (Thermo Fisher, Waltham, MA, USA). 23 nL compounds and controls were transferred using the pin tool (Kalypsys, San Diego, CA, USA) to the assay plates. The assay plates were then incubated at 37 masculineC for a minimum 48 hr. Three microL of Cell Titer Glo solution was added to the plates and incubated at RT in dark for 30 min. Luminescence was read using ViewLux (Perkin Elmer) with 1 sec exposure slow speed, high gain and 2x binning.
# Potency means the concentration at half of the fitted maximal effect.
Compound,Potency,"activity change, negative = growth inhibition"
CC(CCC(=O)O)C1CCC2C3C(O)C[C@@H]4CC(O)CC[C@@]4(C)C3CC[C@@]12C (stereo partly drawn),inactive,
Cc1ccc(N2C(=O)NC(=O)C(CCc3ccncc3)(Cc3cccc(Cl)c3Cl)C2=O)cc1 (stereo not drawn),inactive,
O=C1CC(=O)N(Cc2ccccc2)C(=O)N1CCCCCCN1C(=O)CC(=O)N(Cc2ccccc2)C1=O,inactive,
CN(C)S(=O)(=O)c1cc(C(=O)N2CCC(C(=O)O)(c3ccccc3)CC2)ccc1Cl,inactive,
Cc1cc2n(n1)C(c1cc(C(C)(C)C)c(O)cc1O)Nc1ccccc1-2 (stereo not drawn),14.6 µM (active),
COc1cccc(-c2nc3ccc(N4CCN(C)CC4)cc3[nH]2)c1,inactive,
O=C(COC(=O)c1ccccc1)Nc1ccc(Cl)cc1C(=O)c1ccccc1,inactive,
CCOC(=O)C(O)(c1ccc(N=Cc2ccccc2O)c(C)c1)C(F)(F)F (stereo not drawn),inactive,
CSc1nc2ccc(C)cc2c(=O)n1-c1cccnc1,inactive,
CCC(=NCCCO)c1c(O)n(-c2ccc(OC)cc2)c(=O)[nH]c1=O,inactive,
O=c1[nH]c(=S)[nH]c(O)c1/C=C1\C=Nc2ccccc21,7.31 µM (active),
CCCCCn1c(=O)c(C(=O)NCc2ccccn2)c(O)c2ccccc21,20.6 µM (active),
COCCCNC(=O)CC1C[C@H](C(=O)N2CCCCC2)[C@@]2(CCc3ccccc3)c3[nH]c4ccccc4c3CCN2C1=O (stereo partly drawn),23.1 µM (active),
COc1ccc2[nH]c3c(c2c1)CCN[C@H]3C,inactive,
N#Cc1c(Cl)c(Cl)c(Cl)c(C#N)c1Cl,178 nM (active) and 651 nM (active),
Cc1ccc(Cl)cc1N1CCN(C(=O)C2CCC(CNS(=O)(=O)c3cccs3)CC2)CC1 (stereo not drawn),20.6 µM (active),
CCOC(=O)c1c(C)c(C(=O)N2CCC3(CC2)OCCO3)c(C)n1CC,inactive,
CC1C(=O)OC2CCN3CC=C(COC(=O)C(C)(O)C1(C)O)C23 (stereo not drawn),5.8 µM (active),
O=C(c1ccccc1[N+](=O)[O-])N1CCC2(CC1)OCCO2,inactive,
CCOc1ccc(-c2cc(C)[n+](CCN(CC)CC)c(-c3ccc(OCC)cc3)c2)cc1,0.206 µM (active),
O=C1NC(=O)N(Cc2ccco2)C(=O)/C1=C\c1ccc(-c2ccc(F)cc2)o1,20.6 µM (active),
COc1ccccc1NC(=O)N1C[C@@H]2C[C@@H](C1)c1cccc(=O)n1C2,inactive,
CCN(N=Nc1nonc1OC)c1nonc1OC,inactive,
CC(C)n1c(=O)c(C=Nc2ccc(Br)cc2)c(O)n(Cc2ccco2)c1=O,inactive,
COc1cccc(OC)c1C(=O)NC(=S)N1C[C@H]2C[C@H](C1)c1cccc(=O)n1C2,inactive,

Compound,Potency,"activity change, negative = growth inhibition"
COc1ccc(N=Cc2c(O)n(C)c(=O)[nH]c2=O)cc1,inactive,
O=C(N/N=C/c1c(O)n(Cc2ccccc2)c(=O)[nH]c1=O)c1ccccc1,inactive,
NCCc1ccc(S(=O)(=O)F)cc1,inactive,
c1ccc(CC2CCCCN2)cc1 (stereo not drawn),inactive,
CCNc1nc2[nH]c(=O)c3c(c2s1)OC(N)=C(C#N)C3c1cccs1 (stereo not drawn),inactive,
CC1CC=CCC12C(=O)NC(=S)NC2=O (stereo not drawn),inactive,
CCN(CC)c1ccc([N+](=O)[O-])c2cccnc12,inactive,
CC12CCC3C(CCC4CC(=O)CCC43C)C1CC(=NO)C2=O (stereo not drawn),inactive,
O=C(O)c1cc[c]([Sb](=[O])([OH])[OH])cc1[N+](=O)[O-],inactive,
N=c1ccccn1Cc1ccccc1,inactive,
CC(=O)Nc1cc(-c2cccc(CO)c2)cn2c(-c3cccc(C(F)(F)F)c3)cnc12,11.6 µM (active),
C=CCN1C(=O)C2(C(C(=O)OCC)=C(N)Oc3c2c(=O)oc2ccccc32)c2ccccc21 (stereo not drawn),inactive,
CN(C)P(=S)(Nc1ccccc1)C(Cl)(Cl)Cl (stereo not drawn),inactive,
CCCCC/C=C\C/C=C\C/C=C\CCCCCCC(=O)NCCO,,0.621% [at 4.12 µM] (inactive)
CC(=O)Nc1ccc(C(=O)C(Cc2ccccc2)N(C)C)cc1 (stereo not drawn),inactive,
Cn1c(O)c(C=NCCN2CCNCC2)c(=O)n(C)c1=O,inactive,
CC(C(=O)Nc1ccc(Cl)cc1Cl)N1CC=C(c2ccccc2)CC1 (stereo not drawn),inactive,
CNC(=O)O/N=C(\N)Cc1csc2ccc(Cl)cc12,16.4 µM (active),
CN1CCc2cc3c(cc2[C@H]1[C@@H]1OC(=O)c2c1ccc1c2OCO1)OCO3,inactive,
c1csc(CN2CC3(CCNCC3)C2)n1,inactive,
O=[N+]([O-])c1cnc2ccc3ccccc3c2c1,inactive,
CC(=O)N(C1=NCCCS1)c1ccccc1F,inactive,
C=CCN(CC=C)C(=O)Nc1ccc(OCC)cc1,inactive,
Cc1ccc(NC(=O)CN(C)CC(=O)Nc2cccc(F)c2)cc1[N+](=O)[O-],1.84 µM (active),
Cc1ccc(-c2cc(C(=O)N3CCC4(CC3)OCCO4)no2)cc1,inactive,

Compound,Potency,"activity change, negative = growth inhibition"
CC(=O)c1c(O)c(C)c(O)c(Cc2c(O)c3c(c(C(=O)/C=C\c4ccccc4)c2O)OC(C)(C)C=C3)c1O,13.3 µM (active),
CC1=CC(=Cc2sc3ccccc3[n+]2C)C=C(C)O1,0.164 µM (active),
Cc1cc(C(=O)OCC(=O)Nc2c(F)cccc2F)c(C)n1C1CC1,inactive,
CCOP(=O)(OCC)C(Cc1ccccc1)N=C(c1ccccc1)c1ccccc1 (stereo not drawn),16.4 µM (active),
COc1cc(C2c3cc4c(cc3C(O)C3COC(=O)C23)OCO4)cc(OC)c1OC (stereo not drawn),44.7 nM (active) and 13 nM (active),
CCOc1ccc(C2SCC(=O)Nc3c2c(C)nn3C2CCOC(C)(C)C2)cc1 (stereo not drawn),inactive,
Cc1cccc2c3c(ccc12)C1=C(C(=O)C3=O)C(C)CO1 (stereo not drawn),4.11 µM (active),
CCN1C(=O)NC(=O)C2(CCCC2)C1=O,inactive,
COc1ccc(CCn2c(O)c(C=NCCCn3ccnc3)c(=O)[nH]c2=O)cc1OC,inactive,
Cc1ccc(C)c(NC2=NCCCS2)c1,inactive,
COC(=O)C1=C(c2c(C)noc2C)C[C@@H]2CC[C@H]1N2C(=O)NCc1ccc2c(c1)OCO2,inactive,
Cn1c(O)c(C=Nc2ccc3c(c2)CCC3)c(=O)n(C)c1=O,inactive,
O=C(Nc1cccc2ccccc12)N1CCC2(CC1)OCCO2,inactive,
Cc1ncsc1CCCl,inactive,
CC(=CCOc1ccc2ccc(=O)oc2c1)C1=CC(=O)C(C)(C)O1,5.8 µM (active),
CCN1CC2C3CCC(C)(O3)C2C1 (stereo not drawn),inactive,
COc1ccc(NC(=O)c2cn(CCC#N)nc2-c2ccc([N+](=O)[O-])cc2)cc1,inactive,
O=C(CCCn1c(=O)[nH]c2cc(Cl)ccc2c1=O)N1CCC2(CC1)OCCO2,inactive,
O=c1oc2ccccc2c(O)c1C(c1ccccc1O)c1c(O)c2ccccc2oc1=O,,8.57% [at 9.04 µM] (inactive)
COc1ccccc1C(=O)N[C@@H]1c2ccccc2C2(CCN(Cc3nc(C(C)C)cs3)CC2)[C@H]1O,2.06 µM (active),
C=Cn1ccnc1P(=S)(c1cc(N(CC)CC)ns1)c1nccn1C=C,inactive,
Cc1nc2ccccn2c1P(=S)(N1CCCCC1)N1CCCCC1,20.6 µM (active),
O=c1c2ccccc2[nH]c(=S)n1-c1cccc(Cl)c1,inactive,
c1cncc(CNCCc2c[nH]c3ccccc23)c1,inactive,
COc1cc(C(c2c(O)c3ccccc3oc2=O)c2c(C)n(C)n(-c3ccccc3)c2=O)ccc1O (stereo not drawn),inactive,

Compound,Potency,"activity change, negative = growth inhibition"
CCC(C)(O)C(=O)OC1C(=O)OC2CC3C(C)=CC(=O)C(O)C3(C)C3C4(O)OCC23C1C(C)C4O (stereo not drawn),0.116 µM (active),
ClC(Cl)(Cl)c1ccccc1,inactive,
C[C@@H]1C[C@@H]2O[C@H]2/C=C\C=C\C(=O)Cc2c(Cl)c(O)cc(O)c2C(=O)O1,0.0411 µM (active),
COc1ccc(Br)cc1CNCCc1cccc(Cl)c1,18.4 µM (active),
CN(C)CCCN=Cc1c(O)n(Cc2ccco2)c(=O)[nH]c1=O,inactive,
N[C@@H](Cc1c[nH]c2ccccc12)c1nnc(SCc2c(F)cccc2Cl)o1,inactive,
C/C=C/CC1(CC)C(=O)NC(=S)NC1=O,inactive,
CCOC(=O)c1cccc(C2=C(CNC(=O)c3ccncc3)[C@H]3CC[C@@H](C2)N3Cc2ccccc2)c1,inactive,
O=c1c2ccccc2nc(-c2ccccc2)n1-c1ccccn1,inactive,
CC(=O)c1c(O)n(C2CCCCCC2)c(=O)[nH]c1=O,18.4 µM (active),
C=CCN1C(=O)NC(=O)/C(=C/c2ccc(OCC(=O)Nc3ccc(C)cc3)cc2)C1=O,inactive,
O=c1[nH]c(O)c(C=Nc2cc(F)cc(F)c2)c(=O)[nH]1,inactive,
COC1=C[C@]23CCCN2CCc2cc4c(cc2[C@@H]3[C@@H]1O)OCO4,,-3.38% [at 9.04 µM] (inactive)
COc1ccc(NC(=O)N2CCC3(CC2)OCCO3)c(OC)c1,inactive,
O=C(c1cc(-c2ccncc2)nc2ccccc12)N1CCC2(CC1)OCCO2,inactive,
Clc1cccc(Cl)c1Cl,inactive,
C[C@]12CCC3C(CC[C@H]4C[C@@H](O)CC[C@]34C)C1CC[C@@H]2O (stereo partly drawn),inactive,
O=C1NCN(c2ccccc2)C12CCN(C(c1cccs1)c1nnnn1C1CCCCC1)CC2 (stereo not drawn),16.4 µM (active),
CN1[C@@H]2CC[C@H]1CC(OC(=O)c1cc(Cl)cc(Cl)c1)C2 (stereo partly drawn),18.8 µM (active),
CCc1ccc(N(CC)C(=O)CCn2cnc3onc(-c4ccc(F)cc4)c3c2=O)cc1,16.4 µM (active),
Cc1cccc(-n2c(C)nc3cc(C(=O)N4CCC5(CC4)OCCO5)ccc32)c1,20.6 µM (active),
CC[C@H]1CN2CCc3cc(OC)c(OC)cc3[C@@H]2C[C@@H]1C[C@H]1NCCc2cc(OC)c(OC)cc21,188 nM (active) and 146 nM (active),
O=c1[nH]c(=O)n(CCc2ccccc2)c(O)c1/C=N/N1CCOCC1,inactive,
